Our source for the inhibition values is ChEMBL document CHEMBL1961873, “Compounds: GSK PKIS; Assays: Nanosyn kinase panel” (2012).

For experiment [1], the target named is Serine/threonine-protein kinase pim-2 (Homo sapiens) (UniProt Q9P1W9). As to conditions: at 1 µM.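 Note: each value is a mean of the inhibition measurements against the kinase.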
Experiment [2] has as its target Serine/threonine-protein kinase pim-3 (Homo sapiens) (UniProt Q86V86). As to conditions: at 0.1 µM.
For experiment [3] the target is unchanged. As to conditions: at 1 µM.
Experiment [4] deals with T1, MAP kinase-activated protein kinase 5 (Homo sapiens) (UniProt Q8IW41).
T1 sequence (whole entry): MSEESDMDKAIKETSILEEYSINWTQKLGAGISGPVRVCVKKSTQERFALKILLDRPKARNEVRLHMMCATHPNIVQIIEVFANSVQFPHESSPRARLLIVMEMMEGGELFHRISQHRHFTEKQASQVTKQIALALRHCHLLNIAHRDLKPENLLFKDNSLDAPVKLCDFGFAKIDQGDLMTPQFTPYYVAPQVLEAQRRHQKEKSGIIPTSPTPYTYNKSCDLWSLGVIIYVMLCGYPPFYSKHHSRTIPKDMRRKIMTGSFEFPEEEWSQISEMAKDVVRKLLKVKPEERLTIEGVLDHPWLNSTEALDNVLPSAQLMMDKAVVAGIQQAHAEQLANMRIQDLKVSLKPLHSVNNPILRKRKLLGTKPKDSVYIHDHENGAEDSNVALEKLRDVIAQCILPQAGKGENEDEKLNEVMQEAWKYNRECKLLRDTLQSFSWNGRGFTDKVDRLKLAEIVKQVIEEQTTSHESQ
Conditions: at 0.1 µM.

Experiment [5] deals with T1, MAP kinase-activated protein kinase 5 (Homo sapiens). As to conditions: at 1 µM.
Experiment [6] concerns the target Serine/threonine-protein kinase SIK1 (Homo sapiens) (UniProt P57059). As to conditions: at 0.1 µM.
For experiment [7] the target is unchanged. Conditions: at 1 µM.
For experiment [8], the target named is Serine/threonine-protein kinase SIK2 (Homo sapiens) (UniProt Q9H0K1). As to conditions: at 0.1 µM.
Chain of Serine/threonine-protein kinase SIK2 (Homo sapiens) (Q9H0K1 whole entry, looked up): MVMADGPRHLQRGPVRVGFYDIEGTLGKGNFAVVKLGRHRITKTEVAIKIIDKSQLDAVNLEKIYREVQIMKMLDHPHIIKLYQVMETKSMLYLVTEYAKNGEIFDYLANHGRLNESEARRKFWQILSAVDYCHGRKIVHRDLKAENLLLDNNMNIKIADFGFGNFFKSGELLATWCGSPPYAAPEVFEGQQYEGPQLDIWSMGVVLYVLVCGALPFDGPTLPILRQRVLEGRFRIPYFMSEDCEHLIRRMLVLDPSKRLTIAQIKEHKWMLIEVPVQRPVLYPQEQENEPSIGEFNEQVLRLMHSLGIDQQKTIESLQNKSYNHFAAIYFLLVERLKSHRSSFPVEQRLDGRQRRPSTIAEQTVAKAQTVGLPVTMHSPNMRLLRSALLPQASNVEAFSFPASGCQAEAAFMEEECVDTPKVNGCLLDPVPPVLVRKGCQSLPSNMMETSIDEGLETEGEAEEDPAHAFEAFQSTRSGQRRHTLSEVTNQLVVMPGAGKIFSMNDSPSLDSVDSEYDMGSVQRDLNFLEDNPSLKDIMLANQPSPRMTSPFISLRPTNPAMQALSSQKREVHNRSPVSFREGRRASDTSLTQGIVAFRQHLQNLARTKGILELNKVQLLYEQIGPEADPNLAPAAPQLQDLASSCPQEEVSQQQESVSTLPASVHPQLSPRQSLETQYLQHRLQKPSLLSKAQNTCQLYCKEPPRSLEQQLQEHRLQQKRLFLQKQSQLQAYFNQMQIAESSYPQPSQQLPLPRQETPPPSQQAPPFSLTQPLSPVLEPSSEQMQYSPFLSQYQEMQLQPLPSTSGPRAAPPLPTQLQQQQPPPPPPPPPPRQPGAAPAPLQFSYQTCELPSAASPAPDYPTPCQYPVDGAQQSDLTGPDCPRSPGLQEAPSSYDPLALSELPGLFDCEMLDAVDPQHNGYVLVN
For experiment [9] the target is unchanged. Conditions: at 1 µM.
Experiment [10] addresses T2, Serine/threonine-protein kinase TBK1 (Homo sapiens) (UniProt Q9UHD2).
T2 sequence (whole entry): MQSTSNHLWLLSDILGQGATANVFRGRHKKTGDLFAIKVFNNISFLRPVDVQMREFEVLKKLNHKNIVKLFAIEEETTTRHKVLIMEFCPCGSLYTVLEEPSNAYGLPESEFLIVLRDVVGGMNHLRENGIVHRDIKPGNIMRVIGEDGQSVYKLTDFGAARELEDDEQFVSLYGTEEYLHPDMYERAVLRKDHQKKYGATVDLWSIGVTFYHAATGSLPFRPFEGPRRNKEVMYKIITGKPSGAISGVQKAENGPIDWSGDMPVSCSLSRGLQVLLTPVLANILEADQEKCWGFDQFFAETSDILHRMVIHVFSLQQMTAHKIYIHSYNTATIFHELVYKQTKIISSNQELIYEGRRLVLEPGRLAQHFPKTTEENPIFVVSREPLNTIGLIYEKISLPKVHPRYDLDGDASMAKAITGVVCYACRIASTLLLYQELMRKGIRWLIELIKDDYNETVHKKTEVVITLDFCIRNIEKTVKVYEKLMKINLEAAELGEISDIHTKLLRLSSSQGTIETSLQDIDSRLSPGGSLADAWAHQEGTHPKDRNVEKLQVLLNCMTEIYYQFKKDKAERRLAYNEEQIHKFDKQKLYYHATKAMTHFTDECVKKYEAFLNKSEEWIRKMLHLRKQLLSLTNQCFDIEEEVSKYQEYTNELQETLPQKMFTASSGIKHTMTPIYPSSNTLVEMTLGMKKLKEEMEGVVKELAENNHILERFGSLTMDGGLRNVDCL
Conditions: at 0.1 µM.

Experiment [11] deals with T2, Serine/threonine-protein kinase TBK1 (Homo sapiens). Conditions: at 1 µM.
Experiment [12] has as its target T3, Testis-specific serine/threonine-protein kinase 1 (Homo sapiens) (UniProt Q9BXA7).
T3 sequence (whole entry): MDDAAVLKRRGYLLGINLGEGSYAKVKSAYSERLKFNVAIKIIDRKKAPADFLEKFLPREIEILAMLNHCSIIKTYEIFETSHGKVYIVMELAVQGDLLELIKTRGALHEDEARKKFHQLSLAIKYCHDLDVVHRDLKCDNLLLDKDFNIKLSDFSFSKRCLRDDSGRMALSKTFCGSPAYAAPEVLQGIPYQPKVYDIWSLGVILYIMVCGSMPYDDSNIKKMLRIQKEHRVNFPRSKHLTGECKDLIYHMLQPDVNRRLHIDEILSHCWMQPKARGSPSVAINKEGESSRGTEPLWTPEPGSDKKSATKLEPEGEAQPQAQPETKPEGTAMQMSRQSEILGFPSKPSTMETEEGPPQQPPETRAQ
As to conditions: at 0.1 µM.

In experiment [13] the target is T3, Testis-specific serine/threonine-protein kinase 1 (Homo sapiens). Conditions: at 1 µM.
Experiment [14] concerns the target T4, Testis-specific serine/threonine-protein kinase 2 (Homo sapiens) (UniProt Q96PF2).
T4 sequence (whole entry): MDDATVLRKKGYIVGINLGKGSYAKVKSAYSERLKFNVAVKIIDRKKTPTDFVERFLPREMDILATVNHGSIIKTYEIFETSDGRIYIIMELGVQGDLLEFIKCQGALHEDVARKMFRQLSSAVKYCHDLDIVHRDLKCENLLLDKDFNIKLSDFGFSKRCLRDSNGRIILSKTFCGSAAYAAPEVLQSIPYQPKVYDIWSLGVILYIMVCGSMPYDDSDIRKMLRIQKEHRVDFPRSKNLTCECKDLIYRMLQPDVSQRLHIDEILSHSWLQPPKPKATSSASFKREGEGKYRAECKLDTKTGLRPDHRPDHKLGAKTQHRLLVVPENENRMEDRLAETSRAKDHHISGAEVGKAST
As to conditions: at 0.1 µM.

In experiment [15] the target is T4, Testis-specific serine/threonine-protein kinase 2 (Homo sapiens). Conditions: at 1 µM.
Experiment [16] addresses Casein kinase I isoform alpha (Homo sapiens) (UniProt P48729). Conditions: at 0.1 µM.
The target is the same in experiment [17]. As to conditions: at 1 µM.
Experiment [18] has as its target Casein kinase I isoform gamma-1 (Homo sapiens) (UniProt Q9HCP0). As to conditions: at 0.1 µM.
Experiment [19] shares this target. As to conditions: at 1 µM.
Experiment [20] has as its target Casein kinase I isoform gamma-2 (Homo sapiens) (UniProt P78368). Conditions: at 0.1 µM.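 Note: values are mean inhibition figures reported as part of the GSK PKIS dataset.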

Chain of Casein kinase I isoform gamma-1 (Homo sapiens) (Q9HCP0 whole entry, looked up, canonical isoform): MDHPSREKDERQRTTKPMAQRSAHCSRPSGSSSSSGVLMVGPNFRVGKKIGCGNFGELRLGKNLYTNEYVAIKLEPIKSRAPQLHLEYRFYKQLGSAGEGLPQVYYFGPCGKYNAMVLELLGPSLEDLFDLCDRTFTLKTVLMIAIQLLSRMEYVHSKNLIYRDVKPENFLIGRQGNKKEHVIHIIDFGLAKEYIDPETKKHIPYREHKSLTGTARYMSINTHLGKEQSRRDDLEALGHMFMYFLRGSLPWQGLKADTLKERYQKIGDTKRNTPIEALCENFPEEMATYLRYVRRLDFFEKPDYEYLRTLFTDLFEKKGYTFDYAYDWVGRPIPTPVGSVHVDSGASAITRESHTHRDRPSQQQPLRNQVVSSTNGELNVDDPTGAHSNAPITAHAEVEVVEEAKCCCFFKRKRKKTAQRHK
Chain of Casein kinase I isoform gamma-2 (Homo sapiens) (P78368 whole entry, looked up, canonical isoform): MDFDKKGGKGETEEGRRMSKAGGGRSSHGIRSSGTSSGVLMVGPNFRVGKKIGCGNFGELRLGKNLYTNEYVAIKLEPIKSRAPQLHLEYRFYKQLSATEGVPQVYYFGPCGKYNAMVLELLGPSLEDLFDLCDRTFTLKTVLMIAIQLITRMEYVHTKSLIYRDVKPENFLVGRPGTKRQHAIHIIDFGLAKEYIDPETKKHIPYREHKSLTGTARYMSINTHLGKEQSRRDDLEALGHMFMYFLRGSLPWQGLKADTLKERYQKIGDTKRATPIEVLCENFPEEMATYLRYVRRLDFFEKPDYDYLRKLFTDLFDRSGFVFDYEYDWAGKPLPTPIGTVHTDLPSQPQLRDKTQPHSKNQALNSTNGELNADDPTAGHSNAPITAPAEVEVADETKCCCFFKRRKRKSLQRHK
Chain of Casein kinase I isoform alpha (Homo sapiens) (P48729 2-337 limits assumed): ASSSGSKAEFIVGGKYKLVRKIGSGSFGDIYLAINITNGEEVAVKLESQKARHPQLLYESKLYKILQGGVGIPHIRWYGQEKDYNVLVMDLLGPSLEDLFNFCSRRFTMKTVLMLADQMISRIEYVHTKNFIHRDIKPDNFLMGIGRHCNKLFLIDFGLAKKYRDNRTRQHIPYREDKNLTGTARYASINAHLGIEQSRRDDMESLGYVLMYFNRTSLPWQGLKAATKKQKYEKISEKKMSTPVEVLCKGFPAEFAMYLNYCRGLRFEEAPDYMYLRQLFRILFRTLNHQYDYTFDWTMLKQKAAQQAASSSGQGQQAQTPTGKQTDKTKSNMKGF
Chain of Serine/threonine-protein kinase pim-2 (Homo sapiens) (Q9P1W9 whole entry, looked up): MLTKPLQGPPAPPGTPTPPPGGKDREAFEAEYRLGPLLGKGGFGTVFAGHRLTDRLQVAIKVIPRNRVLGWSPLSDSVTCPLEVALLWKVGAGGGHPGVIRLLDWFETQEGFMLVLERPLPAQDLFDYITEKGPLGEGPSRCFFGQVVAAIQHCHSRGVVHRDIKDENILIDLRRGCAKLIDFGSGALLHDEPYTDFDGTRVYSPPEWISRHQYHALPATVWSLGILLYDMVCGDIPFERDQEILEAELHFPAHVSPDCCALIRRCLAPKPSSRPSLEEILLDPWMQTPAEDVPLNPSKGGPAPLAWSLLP
Chain of Serine/threonine-protein kinase SIK1 (Homo sapiens) (P57059 whole entry): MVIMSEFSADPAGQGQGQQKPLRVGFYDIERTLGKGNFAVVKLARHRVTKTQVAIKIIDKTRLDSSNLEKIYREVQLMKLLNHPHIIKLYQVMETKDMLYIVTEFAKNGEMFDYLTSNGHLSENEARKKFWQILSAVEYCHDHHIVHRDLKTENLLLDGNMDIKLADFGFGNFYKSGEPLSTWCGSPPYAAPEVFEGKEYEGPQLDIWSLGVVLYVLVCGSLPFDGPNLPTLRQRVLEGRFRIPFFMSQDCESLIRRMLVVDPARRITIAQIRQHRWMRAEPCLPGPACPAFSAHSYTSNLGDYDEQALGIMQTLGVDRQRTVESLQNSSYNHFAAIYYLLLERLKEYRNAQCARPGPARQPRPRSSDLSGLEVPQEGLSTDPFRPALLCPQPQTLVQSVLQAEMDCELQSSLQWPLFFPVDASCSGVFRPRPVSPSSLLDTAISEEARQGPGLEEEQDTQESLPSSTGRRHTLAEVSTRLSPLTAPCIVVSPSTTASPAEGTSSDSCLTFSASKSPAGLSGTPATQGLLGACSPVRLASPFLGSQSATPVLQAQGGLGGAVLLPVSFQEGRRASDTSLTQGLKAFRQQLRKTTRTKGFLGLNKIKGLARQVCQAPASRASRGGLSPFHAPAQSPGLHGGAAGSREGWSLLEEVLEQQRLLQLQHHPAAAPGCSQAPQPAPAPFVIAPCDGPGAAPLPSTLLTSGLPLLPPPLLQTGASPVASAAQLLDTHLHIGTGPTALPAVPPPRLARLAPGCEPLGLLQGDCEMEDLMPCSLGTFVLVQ

As usually defined, the inhibition is the drop in the measured response relative to a control, in per cent. As to `CCc1nn2ncccc2c1-c1ccnc(NC2CC2)n1`, the inhibition in [1] came out at 1.22%; in experiment [2], 0.67%; in experiment [3], 4.22%; in experiment [4], 0.66%; in experiment [5], 1.12%; in experiment [6], 0.6%. In addition, the inhibition in [7] worked out at 7.84%; in experiment [8], 0.42%; in experiment [9], 2.21%; in experiment [10], 2.11%; in experiment [11] it was 3.02%; in experiment [12] it was 1.98%. For the same compound, the inhibition in [13] amounted to 3.93%; in [14], 1.82%; in [15] it was 2.06%; in [16], 4.3%; in [17] it was 15.9%; in experiment [18] it was 1.08%. Also, the inhibition in experiment [19] stood at 2.03%; in [20], 1.32%.
As to `CNC(=O)c1cccc(C#Cc2cncnc2Nc2ccc(OCc3cccc(F)c3)c(Cl)c2)c1`, the inhibition in experiment [1] is -1.75%; in [2] it was 0.69%; in experiment [3], 2.29%; in [4] it was 0.27%; in experiment [5], 1.49%; in experiment [6] it was 2.11%. Moreover, the inhibition in [7] was 3.26%; in [8] it was -1.57%; in experiment [9] it was -1.75%; in [10], -0.71%; in experiment [11], 0.61%; in experiment [12] it was 1.65%. Moreover, the inhibition is 1.56% in experiment [13]; 1.7% in [14]; 2.08% in experiment [15]; -4.8% in experiment [16]; 0.1% in [17]; 1.2% in experiment [18]. For the same compound, the results for the inhibition in experiment [19] and in experiment [20] were 1.46% and 1.23%, respectively.
Regarding `CCCN1CCC(c2ccc(Nc3nc(Nc4cc(F)ccc4C(N)=O)c4cc[nH]c4n3)c(OC)c2)CC1`, the inhibition in experiment [1] is 13.3%; in experiment [2] it was 8.07%; in experiment [3] it was 49.4%; in [4] it was 6.44%; in experiment [5], 40.9%; in [6], 10.1%. Moreover, the inhibition in experiment [7] was 14.7%; in [8] it was 10.9%; in experiment [9], 11.7%; in experiment [10], 0.75%; in [11], 10.2%; in [12] it was 82.4%. For the same compound, the inhibition came to 94.8% in experiment [13]; 63.3% in experiment [14]; 91.1% in experiment [15]; 31.9% in experiment [16]; 67.5% in [17]; 23.7% in experiment [18]. Also, the inhibition in experiment [19] stood at 72.1%; in [20], 20.9%.
Take `Nc1ncc(-c2cccc(S(N)(=O)=O)c2)c2scc(-c3ccc(F)c(Cl)c3)c12`: the inhibition came to 0.78% in experiment [1]; 1.11% in [2]; 0.91% in [3]; 1.73% in [4]; 1.77% in experiment [5]; 20.4% in [6]. The inhibition worked out at 61% in experiment [7]; 9.17% in experiment [8]; 28.8% in experiment [9]; 3.75% in [10]; 3.47% in [11]; 3.24% in experiment [12]. The inhibition is 4.96% in experiment [13]; 2.48% in experiment [14]; 2.51% in [15]; 6.19% in [16]; 36.5% in [17]; 2.96% in [18]. In addition, the results for the inhibition in experiment [19] and in experiment [20] were 4.15% and 2.73%, respectively.
As to `CS(=O)(=O)CCNCc1ccc(-c2ccc3ncnc(Nc4ccc(OCc5ccccc5)c(C(F)(F)F)c4)c3c2)o1`, the inhibition in experiment [1] is 1.13%; in experiment [2], -1.28%; in [3] it was -0.2%; in [4], 1.1%; in experiment [5] it was 1.66%; in experiment [6], 4.5%. Also, the inhibition in experiment [7] stood at 6.16%; in experiment [8] it was 4.8%; in experiment [9], 2.29%; in [10], 0.23%; in experiment [11], 1.05%; in experiment [12], 3.83%. Besides, the inhibition in experiment [13] was determined as 3.88%; in [14], 0.53%; in experiment [15] it was 0.75%; in [16], 2.27%; in [17], 0.82%; in experiment [18], 3.86%. In addition, the inhibition worked out at 8.13% in experiment [19] and 3.82% in experiment [20].
